According to the supplement of paper PMC12645437, “Orthogonal IMiD-Degron Pairs Induce Selective Protein Degradation in Cells” (ACS Chemical Biology, 2025):
The full ranking holds about 8,300 sequences; the median of “log2 fold change of degron read counts, EGFP-low vs EGFP+ sorted cells (limma voom), compound-induced degradation” is about -1.1, and the highest 2% start at about 3.2. This is one part of a sample in which the highest values are shown more often than they occur.

T1: CRBN, Q96SW2
T1 chain: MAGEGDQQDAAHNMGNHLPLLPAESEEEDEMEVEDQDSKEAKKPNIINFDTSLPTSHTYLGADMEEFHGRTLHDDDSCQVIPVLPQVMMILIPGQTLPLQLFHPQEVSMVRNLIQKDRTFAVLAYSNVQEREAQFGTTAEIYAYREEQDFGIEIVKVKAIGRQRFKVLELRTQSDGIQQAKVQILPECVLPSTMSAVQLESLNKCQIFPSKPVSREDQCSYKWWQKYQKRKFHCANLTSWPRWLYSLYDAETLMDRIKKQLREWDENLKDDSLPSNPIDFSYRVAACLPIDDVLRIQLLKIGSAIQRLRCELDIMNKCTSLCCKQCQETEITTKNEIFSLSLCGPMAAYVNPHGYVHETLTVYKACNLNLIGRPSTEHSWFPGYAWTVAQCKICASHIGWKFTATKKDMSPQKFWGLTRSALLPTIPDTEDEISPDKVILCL


Molecular target: T1, CRBN, Q96SW2
Assay: log2 fold change of degron read counts, EGFP-low vs EGFP+ sorted cells (limma voom), compound-induced degradation; higher = more compound-induced degradation of the degron-EGFP fusion; degrons are variants of IKZF1/3 zinc finger 2; compound dose not given here
Settings: Jurkat, 18 h
[1] = compound: compound 19 (5-tert-butyl-thalidomide)
[2] = compound: compound 22 (5-morpholino-thalidomide)
[3] = compound: compound 33 (diphenyl IMiD analogue)
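Note: pooled lentiviral library of zinc finger degron-EGFP fusions in mCherry-positive Jurkat cells, FACS-sorted after compound exposure, with degron abundance counted by next-generation sequencing.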

Sequence | log2 fold change of degron read counts [1] | log2 fold change of degron read counts [2] | log2 fold change of degron read counts [3] | log2 fold change of degron read counts (compound: thalidomide)
FACDQCGAYFTQKGNLLRHIKL [46F_47A_49D_50Q_52G_53A_54Y_55F_67L_, Q9UKT9] | -1.75 | -2.34 | -1.85 | -2.43
FLCSVCGHQFTQKGNLLRHIKL [46F_47L_49S_50V_52G_53H_54Q_55F_67L_, Q9UKT9] | -2.83 | -2.7 | -2.54 | -2.76
FKCDQCGACFTQKGNLLRHIKL [46F_47K_49D_50Q_52G_53A_54C_55F_67L_, Q9UKT9] | -2.75 | -3.31 | -3.66 | -3.24
FLCPQCGAIFTQKGNLLRHIKL [46F_47L_49P_50Q_52G_53A_54I_55F_67L_, Q9UKT9] | -1.63 | -1.54 | -0.716 | -0.881
FKCDICGASFTQKGNLLRHIKL [46F_47K_49D_50I_52G_53A_54S_55F_67L_, Q9UKT9] | -0.288 | -2.66 | -3.19 | -1.69
FACDVCGAQFTQKGNLLRHIKL [46F_47A_49D_50V_52G_53A_54Q_55F_67L_, Q9UKT9] | 1.75 | -0.392 | -1.04 | -1.67
FGCEICGAVFTQKGNLLRHIKL [46F_47G_49E_50I_52G_53A_54V_55F_67L_, Q9UKT9] | 2.88 | 2.6 | 2.14 | 1.13
FYCEICGAVFTQKGNLLRHIKL [46F_47Y_49E_50I_52G_53A_54V_55F_67L_, Q9UKT9] | 3.66 | 3.6 | 2.79 | 1.07
FNCEICGAVFTQKGNLLRHIKL [46F_47N_49E_50I_52G_53A_54V_55F_67L_, Q9UKT9] | 1.15 | -0.231 | 0.00137 | -0.335
FTCEICGAVFTQKGNLLRHIKL [46F_47T_49E_50I_52G_53A_54V_55F_67L_, Q9UKT9] | 0.417 | 1.97 | 2.08 | 2.64
FSCEICGAVFTQKGNLLRHIKL [46F_47S_49E_50I_52G_53A_54V_55F_67L_, Q9UKT9] | 2.73 | 1.89 | 2.49 | 1.44
FMCEICGAVFTQKGNLLRHIKL [46F_47M_49E_50I_52G_53A_54V_55F_67L_, Q9UKT9] | -1.1 | -0.16 | 2.5 | 1.37
FACEICGAVFTQKGNLLRHIKL [46F_47A_49E_50I_52G_53A_54V_55F_67L_, Q9UKT9] | 3.29 | 2.39 | 1.27 | 0.606
FCCEICGAVFTQKGNLLRHIKL [46F_47C_49E_50I_52G_53A_54V_55F_67L_, Q9UKT9] | 1.77 | 1.91 | 2.47 | 2.16
FFCEICGAVFTQKGNLLRHIKL [46F_47F_49E_50I_52G_53A_54V_55F_67L_, Q9UKT9] | 3.46 | 3.76 | 2.2 | 1.64
FECEICGAVFTQKGNLLRHIKL [46F_47E_49E_50I_52G_53A_54V_55F_67L_, Q9UKT9] | -0.462 | -0.764 | 1.98 | 2.39
FHCEICGAVFTQKGNLLRHIKL [46F_47H_49E_50I_52G_53A_54V_55F_67L_, Q9UKT9] | 1.69 | 1.65 | 1.31 | 0.109
FWCEICGAVFTQKGNLLRHIKL [46F_47W_49E_50I_52G_53A_54V_55F_67L_, Q9UKT9] | 3.33 | 3.51 | 2.5 | 0.916
FVCPICGRLFTQKGNLLRHIKL [46F_47V_49P_50I_52G_53R_54L_55F_67L_, Q9UKT9] | -1.24 | -0.36 | 0.85 | 1.08

Sequence | log2 fold change of degron read counts [1] | log2 fold change of degron read counts [2] | log2 fold change of degron read counts [3] | log2 fold change of degron read counts (compound: thalidomide)
LVCNQCGFKCTQKGNLLRHIKL [46L_47V_49N_50Q_52G_53F_54K_55C_67L_, Q9UKT9] | -2.22 | -2.27 | -2.4 | -0.986
FFCSVCGHHFTQKGNLLRHIKL [46F_47F_49S_50V_52G_53H_54H_55F_67L_, Q9UKT9] | -2.1 | -2.74 | -2.17 | -1.83
FCCNQCGHNFTQKGNLLRHIKL [46F_47C_49N_50Q_52G_53H_54N_55F_67L_, Q9UKT9] | -2.54 | -3.15 | -2.94 | -2.37
FHCPVCGAMFTQKGNLLRHIKL [46F_47H_49P_50V_52G_53A_54M_55F_67L_, Q9UKT9] | 1.4 | 1.46 | 1.42 | -0.0518
FYCNQCGRRFTQKGNLLRHIKL [46F_47Y_49N_50Q_52G_53R_54R_55F_67L_, Q9UKT9] | -2.62 | -2.54 | -2.6 | -2.29
LFCPICGFVCTQKGNLLRHIKL [46L_47F_49P_50I_52G_53F_54V_55C_67L_, Q9UKT9] | 3.02 | 2.99 | 1.66 | 1.45
FLCNVCGAQFTQKGNLLRHIKL [46F_47L_49N_50V_52G_53A_54Q_55F_67L_, Q9UKT9] | -2.31 | -2.24 | -0.00793 | -0.809
FQCPVCGADFTQKGNLLRHIKL [46F_47Q_49P_50V_52G_53A_54D_55F_67L_, Q9UKT9] | -0.246 | 1.22 | 2.37 | 3.4
FLCPVCGARFTQKGNLLRHIKL [46F_47L_49P_50V_52G_53A_54R_55F_67L_, Q9UKT9] | -0.179 | -0.342 | 0.651 | 1.68
FRCPVCGARFTQKGNLLRHIKL [46F_47R_49P_50V_52G_53A_54R_55F_67L_, Q9UKT9] | -1.26 | -1.08 | -0.255 | 0.153
FVCPVCGALFTQKGNLLRHIKL [46F_47V_49P_50V_52G_53A_54L_55F_67L_, Q9UKT9] | -1.75 | 0.353 | 1.26 | 0.951
FWCPVCGARFTQKGNLLRHIKL [46F_47W_49P_50V_52G_53A_54R_55F_67L_, Q9UKT9] | 2.67 | 3.51 | 1.2 | 1.26
FKCPVCGARFTQKGNLLRHIKL [46F_47K_49P_50V_52G_53A_54R_55F_67L_, Q9UKT9] | -1.78 | -2.92 | -2.71 | -1.48
FTCPVCGARFTQKGNLLRHIKL [46F_47T_49P_50V_52G_53A_54R_55F_67L_, Q9UKT9] | 0.934 | 2.59 | 1.76 | 2.95
FCCPVCGADFTQKGNLLRHIKL [46F_47C_49P_50V_52G_53A_54D_55F_67L_, Q9UKT9] | 0.844 | 0.509 | 1.45 | 0.741
FGCPVCGARFTQKGNLLRHIKL [46F_47G_49P_50V_52G_53A_54R_55F_67L_, Q9UKT9] | 3.6 | 2.1 | -0.116 | 1.03
FFCPVCGALFTQKGNLLRHIKL [46F_47F_49P_50V_52G_53A_54L_55F_67L_, Q9UKT9] | 1.62 | 1.64 | 1.45 | 0.0806
FVCPVCGADFTQKGNLLRHIKL [46F_47V_49P_50V_52G_53A_54D_55F_67L_, Q9UKT9] | -0.973 | 0.651 | 1 | 1.76
FQCPVCGALFTQKGNLLRHIKL [46F_47Q_49P_50V_52G_53A_54L_55F_67L_, Q9UKT9] | -1.05 | 1.65 | 1.66 | 3.5
